{"source": "PubChem BioAssay AID493192", "about": "(National Center for Advancing Translational Sciences (NCATS), 2011)", "note": "Inconclusive results are not listed. Entries that show only a call come without a potency. Activity calls are given as the source filed them. Calls come from the whole dose curve; as a rule, active = well fitted activation curve with a large enough effect; inconclusive = small, poorly fitted or top-dose-only effect; inactive = no such curve, though single readings can be large or run the other way. Potency is the fitted concentration of half-maximal effect.", "data": [{"test": "qHTS Assay for Identifying a Potential Treatment of Ataxia-Telangiectasia: Hit Validation;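 note: phospho-KAP1 level by AlphaLISA as a proxy for ATM-like kinase activity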", "conditions": "Ataxia-telangiectasia cell-based hit validation qHTS, in ATM-null A-T patient fibroblasts; series mostly up to 76.9 µM", "summary_of_the_method": "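KAP-1 phosphorylation was read by AlphaLISA as a measure of ATM-like activity in ATM-null F2112 fibroblasts. Compounds spanned up to 76.7 uM final, with 60 min exposure at 37C and a 6 hr detection incubation at 25C.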", "values": [{"compound": "COc1cc(CCC(=O)OCC(=O)N2CCc3ccccc32)cc(OC)c1OC", "Potency": "inactive"}, {"compound": "CNC(=S)N(CCO)Cc1cc2cc3c(cc2[nH]c1=O)OCCO3", "Potency": "inactive"}, {"compound": "CSc1nc(SCC(=O)O)c2c3c(sc2n1)COC(C)(C)C3", "Potency": "inactive"}, {"compound": "CCOc1ccc(NC2=CC(=O)CCC2)cc1", "Potency": "inactive"}, {"compound": "CC(C)c1ccc(C(C(=O)NC2CCCCC2)N(C(=O)c2ccccn2)c2cccnc2)cc1", "note": "(stereo not drawn)", "Potency": "inactive"}, {"compound": "CCOc1ccccc1CNC(=O)Cn1c(=O)oc2ccccc21", "Potency": "23.2 µM (active)"}, {"compound": "OC(CN1CCCCC1)Cn1c2ccc(Cl)cc2c2cc(Cl)ccc21", "note": "(stereo not drawn)", "Potency": "inactive"}, {"compound": "CCc1ccc(NC(=O)CNCc2ccc(OC)c(OC)c2)cc1", "Potency": "inactive"}, {"compound": "O=C1CN(C(=O)NCC(=O)N[C@H](C(=O)O)c2ccccc2)c2ccccc2N1", "Potency": "inactive"}, {"compound": "COc1ccc(C2NC(=S)NC3=C2N2CCC3CC2)cc1", "note": "(stereo not drawn)", "Potency": "0.823 µM (active)"}, {"compound": "COc1cccc(/C=N/NC(=O)c2cc3cc([N+](=O)[O-])ccc3s2)c1O", "Potency": "51.9 µM (active)"}, {"compound": "CCn1nc(C)c(CNC(=O)c2cc(COc3ccc(F)cc3Cl)on2)c1C", "Potency": "inactive"}, {"compound": "CC(=O)/C(N=Nc1nc2c([nH]1)c(=O)n(C)c(=O)n2C)=C(\\C)O", "Potency": "inactive"}, {"compound": "Cc1ccnc(NC(=O)c2ccccc2NC(=O)c2ccccc2)c1", "Potency": "inactive"}, {"compound": "OC(COC(c1ccc(F)cc1)c1ccc(F)cc1)CN1CCCC1", "note": "(stereo not drawn)", "Potency": "inactive"}, {"compound": "CC(C)OP(=O)(OC(C)C)C(O)c1ccc(N(C)C)cc1", "note": "(stereo not drawn)", "Potency": "inactive"}, {"compound": "Cc1oc2ccc(OCc3ccc(Br)cc3)cc2c1C(=O)O", "Potency": "inactive"}, {"compound": "COc1ccccc1C(=O)NC(=O)Nc1cccc(Cl)c1", "Potency": "inactive"}]}]}
